Assay results: PubChem BioAssay AID1851 (National Center for Advancing Translational Sciences (NCATS), 2009)
Values joined by “and” are separate entries in the source; they are usually repeats but may differ in a detail not shown here. Identical values can stand only once. The whole screen tested about 16,000 compounds, of which about 2,600 (16%) were called active. About 20% were inconclusive and are not listed. A selection follows. A number with no mark means an inactive call. The call rests on the fitted dose curve; in most records, active means well fitted curve in the direction sought with a large enough effect; inconclusive means small, poorly fitted or top-dose-only effect, or effect the other way; inactive means no such curve, though single readings can be large or run the other way.

Target: Cytochrome P450 2D6 (Homo sapiens) (UniProt P10635)
Test: Cytochrome panel assay with activity outcomes
Conditions: recombinant CYP, pro-luciferin dealkylation, luminescence, p450-cyp2d6; series mostly up to 57.1 µM; activity, negative = inhibition: at the top concentration
On the % scale 0 is the no-effect control and ±100 the full control effect.

Chain of Cytochrome P450 2D6 (Homo sapiens) (P10635 whole entry, looked up): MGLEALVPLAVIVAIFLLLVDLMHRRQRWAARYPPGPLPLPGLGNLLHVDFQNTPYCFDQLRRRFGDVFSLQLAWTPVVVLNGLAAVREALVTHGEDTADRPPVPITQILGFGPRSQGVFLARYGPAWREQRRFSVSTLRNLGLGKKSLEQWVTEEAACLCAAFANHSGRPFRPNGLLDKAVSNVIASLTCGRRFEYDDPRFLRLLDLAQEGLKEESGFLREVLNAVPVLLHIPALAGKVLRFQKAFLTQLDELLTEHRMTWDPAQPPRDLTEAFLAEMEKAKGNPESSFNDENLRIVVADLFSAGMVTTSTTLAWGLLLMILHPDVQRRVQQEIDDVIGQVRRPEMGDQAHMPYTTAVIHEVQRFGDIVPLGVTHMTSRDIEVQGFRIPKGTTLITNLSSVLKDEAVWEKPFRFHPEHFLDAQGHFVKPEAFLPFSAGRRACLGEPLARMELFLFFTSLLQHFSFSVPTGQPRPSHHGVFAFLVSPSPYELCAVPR

Compound	activity, negative = inhibition	AC50
CSc1ccc(NC(=O)Nc2cc(C)ccn2)cc1	-10.4% [at 11.4 µM]	
Nc1ncnc2c([C@@H]3O[C@@H](CO)[C@H](O)[C@@H]3O)nsc12	-0.815% [at 11.4 µM]	
O=C(Nc1ccccc1)N1CC2(CCN(C(=O)c3cc(C(F)(F)F)cc(C(F)(F)F)c3)CC2)C1	-2.55%	
Cc1cc(C)cc(-n2nnnc2SCC(=O)Nc2nc(-c3ccc(Cl)cc3)cs2)c1	-11.9%	
O=C(Nc1ccc2oc(=O)c(C(=O)O)cc2c1)Oc1ccccc1	-5.11% [at 11.4 µM]	
Cc1cccc(CNc2ncnc3ccc(-c4c(C)noc4C)cc23)c1		15.8 µM (active)
Cc1ccc(C(=O)O)cc1N1C(=O)c2cccc3cc(Br)cc(c23)C1=O	2.76%	
COc1ccc2[nH]cc(CCNc3ncncc3-c3ccccc3Cl)c2c1		0.631 µM (active)
O=C(O)CCC(=O)c1ccc2sc3ccccc3c2c1	-3.63% [at 11.4 µM]	
CCOC(=O)N/N=C1/C[C@@H](O)[C@@H](O)[C@@H]2[C@@H]3C(=O)N(c4cccc(Oc5ccccc5)c4)C(=O)[C@H]3CC[C@H]12	2.57% [at 11.4 µM]	
CCCn1cnc2c(SCC(=O)O)nc(N)nc21	7.62% [at 11.4 µM]	
CNc1ncnc2ccc(-c3ccccc3CN(C)C)cc12		10 µM (active)
Cc1ccc(NS(=O)(=O)c2ccc(OCC(=O)Nc3cccc([N+](=O)[O-])c3)c(C)c2)cc1	-97.9%	
O=c1[nH]ccc2c(O)cccc12	-11.8%	
CN(C)c1cc[n+](CC(=O)Nc2cc(C(F)(F)F)ccc2Cl)cc1		0.126 µM (active)
C(=N/Nc1nnc2c(n1)[nH]c1ccccc12)/c1cccnc1	-5% [at 11.4 µM]	
COC(=O)c1cc(=O)[nH]c(=O)[nH]1	-4.62% [at 11.4 µM]	
O=c1[nH]c(=O)n([C@@H]2C[C@H](O)[C@H](CO)O2)cc1C(F)(F)F	10.1% [at 25.6 µM]	
COc1ccccc1NC(=O)CCc1c(C)[nH]c(=O)c(C#N)c1C	-20.1%	
CCNc1ncc2nc(-c3cccs3)c(=O)n(CCC#N)c2n1		1.26 µM (active)
COc1ccc(CNc2ccnc(-c3ccccc3OC)n2)c(OC)c1		3.98 µM (active)
NS(=O)(=O)c1cc(C(=O)O)c(O)c2ccccc12	0.979% [at 11.4 µM]	
Cc1cc(S(=O)(=O)NCCN(C)C)c(C)s1	-9.26%	

Compound	activity, negative = inhibition	AC50
COc1ccc(O[C@H]2C=C[C@@H](c3ccccc3)O[C@H]2COC(=O)CC/C(C)=N\O[C@@H](C)c2cc(-c3c(C)cc(C)cc3C)no2)cc1	-7.29% [at 11.4 µM]	
NCCSc1nc(-c2ccccc2)c(-c2ccccc2)o1	5.57% [at 11.4 µM]	
Cc1c(N(C)CS(=O)(=O)O)c(=O)n(-c2ccccc2)n1C	10.2% [at 25.6 µM]	
Cc1oc(-c2cccc(Cl)c2)[n+]([O-])c1C	-3.1%	
CCNc1ncc2nc(-c3ccccc3)c(=O)n(CCC#N)c2n1		0.501 µM (active)
N#Cc1c(-c2ccccc2)nc2n(c1=O)CCS2	0.549%	
CC(C)NC[C@@H](O)c1ccc(O)c2ncccc12	-18.5% [at 11.4 µM]	
CN1CCCC1CCNC1C2CC3CC(C2)CC1C3 (stereo unspecified)	-4.6%	
CC(C)=CCNc1ncnc2nc[nH]c12	10.2% [at 11.4 µM]	
NC(=S)Nc1cc2ccccc2c2ccccc12		28.2 µM (active)
Clc1ccc(Nc2ncn[nH]2)cc1	11%	
C[C@H](O/N=C1/[C@H]2O[C@@H]2[C@@H](O)[C@H]2[C@H]1CCn1c(=O)n(-c3ccccc3)c(=O)n12)c1cn([C@H](CO)Cc2ccccc2)nn1	-8.19% [at 11.4 µM] and 10.1% [at 11.4 µM]	
OC[C@@H]1O[C@H](n2cnc3c(/C=C(\O)c4ccccc4)ncnc32)[C@H](O)[C@@H]1O	3.57% [at 11.4 µM]	
CC(=O)CCCCn1c(=O)c2c(ncn2C)n(C)c1=O	1.46% [at 25.6 µM]	
Oc1cc2c(c(Cl)c1O)CCNC[C@H]2c1ccccc1		10 µM (active)
O=C(NCc1ccco1)c1nc2c(nnn2Cc2cccc(Cl)c2)c(=O)[nH]1	1.2%	
Cc1noc(C)c1-c1cc(Nc2ccc(F)cc2)ncn1	-3.49%	
Cc1cc(N)c2ccccc2[n+]1CCCCCCCCCC[n+]1c(C)cc(N)c2ccccc21		10 µM (active) and 15.8 µM (active)
Cc1nnc(C)n1/N=C/c1cccs1	-40.9%	
O=C1CC(N(O)C2CC(=O)N(Cc3ccccc3)C2=O)C(=O)N1Cc1ccccc1 (stereo unspecified)	-14.7%	
CCOC(=O)N1CCN(S(=O)(=O)Cc2ccccc2)CC1	-6.68%	
N[C@@H](Cc1cnc[nH]1)C(=O)O	2.38%	
C/C(CCC(=O)OC[C@@H]1O[C@H](C#Cc2ccccc2)C=C[C@@H]1Oc1ccc(C)cc1)=N/O[C@@H](C)c1cn([C@H](CO)Cc2ccccc2)nn1	-5.83% [at 11.4 µM] and -8.36% [at 11.4 µM]	
